Assays:
Experiment in all cases: log2 ratio of Biotin-Ahx-Ub-VS probe labelling (fragment/DMSO); higher = less target engagement (more negative = stronger competition), active = hit call of the paper (q ≤ 0.05, log2 ratio ≤ -1)
Conditions in all cases: compound concentration: 200 uM; treatment time: 3 h
USP34 = USP34 (UniProt Q70CQ2)
Procedure, shortened: (§1)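 HEK293T lysate in Tris/CHAPS/IGEPAL buffer with protease inhibitors (495 µg per sample) was given fragment at 200 µM or vehicle for 3 h, in triplicate. It then received Biotin-Ahx-Ub-VS at 0.5 µM final for 1 h. Labelled DUBs were NeutrAvidin-enriched, digested with LysC and trypsin, and run by diaPASEF LC-MS/MS. Values are average log2 fragment/vehicle ratios by unpaired t-test on global-median-normalised Spectronaut quantities of proteins with ≥2 unique peptides.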

USP36 = target: T1, USP36 (UniProt Q9P275)
T1 sequence (whole entry): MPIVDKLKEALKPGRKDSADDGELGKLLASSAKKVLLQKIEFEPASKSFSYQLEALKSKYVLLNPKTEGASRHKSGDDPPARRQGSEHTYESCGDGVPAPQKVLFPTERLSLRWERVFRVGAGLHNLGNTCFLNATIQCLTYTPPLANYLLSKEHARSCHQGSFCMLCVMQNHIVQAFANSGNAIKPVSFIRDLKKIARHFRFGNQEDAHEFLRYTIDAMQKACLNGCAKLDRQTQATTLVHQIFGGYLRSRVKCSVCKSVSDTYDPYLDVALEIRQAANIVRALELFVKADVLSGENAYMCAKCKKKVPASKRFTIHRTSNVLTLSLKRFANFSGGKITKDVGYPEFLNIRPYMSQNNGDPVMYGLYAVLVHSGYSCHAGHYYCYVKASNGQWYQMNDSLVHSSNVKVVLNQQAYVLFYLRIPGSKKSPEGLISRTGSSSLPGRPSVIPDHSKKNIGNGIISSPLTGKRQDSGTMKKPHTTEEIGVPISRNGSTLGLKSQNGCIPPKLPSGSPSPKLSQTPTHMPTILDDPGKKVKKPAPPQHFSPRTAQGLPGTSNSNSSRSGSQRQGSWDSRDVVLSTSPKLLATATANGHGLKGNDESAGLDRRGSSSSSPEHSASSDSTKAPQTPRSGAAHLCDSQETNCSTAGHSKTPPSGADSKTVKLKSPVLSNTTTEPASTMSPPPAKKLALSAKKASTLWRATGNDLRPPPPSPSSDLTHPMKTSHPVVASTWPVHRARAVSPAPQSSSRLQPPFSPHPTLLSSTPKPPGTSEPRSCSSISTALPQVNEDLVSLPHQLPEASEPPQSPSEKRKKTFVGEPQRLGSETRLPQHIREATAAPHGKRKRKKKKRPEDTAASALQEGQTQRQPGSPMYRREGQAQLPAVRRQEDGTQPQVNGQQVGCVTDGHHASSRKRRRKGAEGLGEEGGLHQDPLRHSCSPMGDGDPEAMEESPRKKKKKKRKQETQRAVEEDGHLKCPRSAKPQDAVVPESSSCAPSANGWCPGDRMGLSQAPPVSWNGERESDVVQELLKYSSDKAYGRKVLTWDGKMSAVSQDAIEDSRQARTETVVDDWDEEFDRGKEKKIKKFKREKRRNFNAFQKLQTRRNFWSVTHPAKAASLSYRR
Procedure, shortened: as §1

USP38 = target: T2, USP38 (UniProt Q8NB14)
T2 sequence (whole entry): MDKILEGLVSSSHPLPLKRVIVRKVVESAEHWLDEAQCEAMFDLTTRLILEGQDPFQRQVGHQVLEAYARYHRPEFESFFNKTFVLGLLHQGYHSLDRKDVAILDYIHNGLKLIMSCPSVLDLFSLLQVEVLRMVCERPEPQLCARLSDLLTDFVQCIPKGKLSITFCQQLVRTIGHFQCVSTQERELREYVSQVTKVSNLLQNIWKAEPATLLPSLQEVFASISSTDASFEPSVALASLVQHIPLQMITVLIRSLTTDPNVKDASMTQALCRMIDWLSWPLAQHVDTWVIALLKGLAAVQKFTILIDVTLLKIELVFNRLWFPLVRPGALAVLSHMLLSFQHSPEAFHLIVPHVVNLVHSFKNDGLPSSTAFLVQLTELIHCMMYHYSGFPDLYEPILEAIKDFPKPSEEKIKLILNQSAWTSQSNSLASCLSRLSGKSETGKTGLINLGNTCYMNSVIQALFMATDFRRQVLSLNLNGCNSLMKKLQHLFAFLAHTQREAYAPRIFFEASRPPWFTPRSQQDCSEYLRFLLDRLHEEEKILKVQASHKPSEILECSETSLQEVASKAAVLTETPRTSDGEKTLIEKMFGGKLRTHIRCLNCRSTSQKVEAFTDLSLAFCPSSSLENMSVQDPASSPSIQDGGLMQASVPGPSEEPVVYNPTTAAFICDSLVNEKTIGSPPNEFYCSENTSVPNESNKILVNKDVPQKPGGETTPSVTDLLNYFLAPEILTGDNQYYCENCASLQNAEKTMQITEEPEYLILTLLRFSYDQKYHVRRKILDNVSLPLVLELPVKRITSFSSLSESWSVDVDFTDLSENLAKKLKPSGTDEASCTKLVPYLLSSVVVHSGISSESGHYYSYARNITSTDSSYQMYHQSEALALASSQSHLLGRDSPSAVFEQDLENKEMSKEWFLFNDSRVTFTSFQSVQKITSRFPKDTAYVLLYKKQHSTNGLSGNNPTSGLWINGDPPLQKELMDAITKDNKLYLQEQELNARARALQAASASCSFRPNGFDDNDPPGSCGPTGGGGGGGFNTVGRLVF
Procedure, shortened: as §1

USP39 = target: T3, USP39 (UniProt Q53GS9)
T3 sequence (whole entry): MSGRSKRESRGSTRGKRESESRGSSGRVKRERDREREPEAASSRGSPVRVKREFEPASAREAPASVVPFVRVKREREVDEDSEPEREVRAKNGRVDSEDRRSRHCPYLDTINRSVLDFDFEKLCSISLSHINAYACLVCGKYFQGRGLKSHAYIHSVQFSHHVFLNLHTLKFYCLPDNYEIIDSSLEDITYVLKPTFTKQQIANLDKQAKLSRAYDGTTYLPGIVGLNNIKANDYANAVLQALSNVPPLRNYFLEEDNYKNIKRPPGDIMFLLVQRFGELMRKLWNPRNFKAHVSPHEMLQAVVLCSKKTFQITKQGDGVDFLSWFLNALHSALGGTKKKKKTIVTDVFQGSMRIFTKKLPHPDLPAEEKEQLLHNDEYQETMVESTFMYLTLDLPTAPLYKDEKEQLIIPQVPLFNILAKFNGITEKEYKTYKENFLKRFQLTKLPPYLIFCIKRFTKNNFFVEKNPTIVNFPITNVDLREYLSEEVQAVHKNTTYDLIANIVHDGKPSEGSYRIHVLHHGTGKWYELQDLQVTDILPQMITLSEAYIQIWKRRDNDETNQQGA
Procedure, shortened: as §1

USP4 = target: T4, USP4 (UniProt Q13107)
T4 sequence (whole entry): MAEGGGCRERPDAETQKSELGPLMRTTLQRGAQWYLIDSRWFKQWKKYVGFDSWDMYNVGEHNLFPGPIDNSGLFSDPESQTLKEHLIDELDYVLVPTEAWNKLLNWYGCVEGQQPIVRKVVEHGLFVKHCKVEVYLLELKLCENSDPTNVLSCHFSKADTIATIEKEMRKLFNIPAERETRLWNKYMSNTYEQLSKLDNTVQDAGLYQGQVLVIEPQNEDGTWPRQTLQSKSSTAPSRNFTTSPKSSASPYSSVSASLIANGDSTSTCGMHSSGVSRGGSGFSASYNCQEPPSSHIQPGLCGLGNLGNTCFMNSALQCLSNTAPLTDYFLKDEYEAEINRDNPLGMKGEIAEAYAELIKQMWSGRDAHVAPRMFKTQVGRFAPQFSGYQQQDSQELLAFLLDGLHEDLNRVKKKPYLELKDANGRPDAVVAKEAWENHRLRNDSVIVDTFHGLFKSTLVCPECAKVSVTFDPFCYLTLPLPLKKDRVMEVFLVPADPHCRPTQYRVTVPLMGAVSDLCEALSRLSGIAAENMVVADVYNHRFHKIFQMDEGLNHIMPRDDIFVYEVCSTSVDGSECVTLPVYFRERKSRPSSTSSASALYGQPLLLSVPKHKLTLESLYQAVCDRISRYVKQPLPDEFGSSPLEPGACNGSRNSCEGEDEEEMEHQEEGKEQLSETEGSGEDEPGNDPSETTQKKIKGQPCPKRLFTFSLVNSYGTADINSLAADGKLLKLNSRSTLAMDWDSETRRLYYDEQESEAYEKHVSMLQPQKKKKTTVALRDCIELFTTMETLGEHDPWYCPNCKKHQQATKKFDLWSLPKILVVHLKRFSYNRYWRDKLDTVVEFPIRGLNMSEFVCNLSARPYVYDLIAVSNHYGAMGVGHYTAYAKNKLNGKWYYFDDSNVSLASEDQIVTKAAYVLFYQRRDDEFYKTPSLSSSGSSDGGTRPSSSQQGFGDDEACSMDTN
Procedure, shortened: as §1

Measured: log2 ratio of Biotin-Ahx-Ub-VS probe labelling

Chain of USP34 (Q70CQ2 whole entry, the tested form may be a part): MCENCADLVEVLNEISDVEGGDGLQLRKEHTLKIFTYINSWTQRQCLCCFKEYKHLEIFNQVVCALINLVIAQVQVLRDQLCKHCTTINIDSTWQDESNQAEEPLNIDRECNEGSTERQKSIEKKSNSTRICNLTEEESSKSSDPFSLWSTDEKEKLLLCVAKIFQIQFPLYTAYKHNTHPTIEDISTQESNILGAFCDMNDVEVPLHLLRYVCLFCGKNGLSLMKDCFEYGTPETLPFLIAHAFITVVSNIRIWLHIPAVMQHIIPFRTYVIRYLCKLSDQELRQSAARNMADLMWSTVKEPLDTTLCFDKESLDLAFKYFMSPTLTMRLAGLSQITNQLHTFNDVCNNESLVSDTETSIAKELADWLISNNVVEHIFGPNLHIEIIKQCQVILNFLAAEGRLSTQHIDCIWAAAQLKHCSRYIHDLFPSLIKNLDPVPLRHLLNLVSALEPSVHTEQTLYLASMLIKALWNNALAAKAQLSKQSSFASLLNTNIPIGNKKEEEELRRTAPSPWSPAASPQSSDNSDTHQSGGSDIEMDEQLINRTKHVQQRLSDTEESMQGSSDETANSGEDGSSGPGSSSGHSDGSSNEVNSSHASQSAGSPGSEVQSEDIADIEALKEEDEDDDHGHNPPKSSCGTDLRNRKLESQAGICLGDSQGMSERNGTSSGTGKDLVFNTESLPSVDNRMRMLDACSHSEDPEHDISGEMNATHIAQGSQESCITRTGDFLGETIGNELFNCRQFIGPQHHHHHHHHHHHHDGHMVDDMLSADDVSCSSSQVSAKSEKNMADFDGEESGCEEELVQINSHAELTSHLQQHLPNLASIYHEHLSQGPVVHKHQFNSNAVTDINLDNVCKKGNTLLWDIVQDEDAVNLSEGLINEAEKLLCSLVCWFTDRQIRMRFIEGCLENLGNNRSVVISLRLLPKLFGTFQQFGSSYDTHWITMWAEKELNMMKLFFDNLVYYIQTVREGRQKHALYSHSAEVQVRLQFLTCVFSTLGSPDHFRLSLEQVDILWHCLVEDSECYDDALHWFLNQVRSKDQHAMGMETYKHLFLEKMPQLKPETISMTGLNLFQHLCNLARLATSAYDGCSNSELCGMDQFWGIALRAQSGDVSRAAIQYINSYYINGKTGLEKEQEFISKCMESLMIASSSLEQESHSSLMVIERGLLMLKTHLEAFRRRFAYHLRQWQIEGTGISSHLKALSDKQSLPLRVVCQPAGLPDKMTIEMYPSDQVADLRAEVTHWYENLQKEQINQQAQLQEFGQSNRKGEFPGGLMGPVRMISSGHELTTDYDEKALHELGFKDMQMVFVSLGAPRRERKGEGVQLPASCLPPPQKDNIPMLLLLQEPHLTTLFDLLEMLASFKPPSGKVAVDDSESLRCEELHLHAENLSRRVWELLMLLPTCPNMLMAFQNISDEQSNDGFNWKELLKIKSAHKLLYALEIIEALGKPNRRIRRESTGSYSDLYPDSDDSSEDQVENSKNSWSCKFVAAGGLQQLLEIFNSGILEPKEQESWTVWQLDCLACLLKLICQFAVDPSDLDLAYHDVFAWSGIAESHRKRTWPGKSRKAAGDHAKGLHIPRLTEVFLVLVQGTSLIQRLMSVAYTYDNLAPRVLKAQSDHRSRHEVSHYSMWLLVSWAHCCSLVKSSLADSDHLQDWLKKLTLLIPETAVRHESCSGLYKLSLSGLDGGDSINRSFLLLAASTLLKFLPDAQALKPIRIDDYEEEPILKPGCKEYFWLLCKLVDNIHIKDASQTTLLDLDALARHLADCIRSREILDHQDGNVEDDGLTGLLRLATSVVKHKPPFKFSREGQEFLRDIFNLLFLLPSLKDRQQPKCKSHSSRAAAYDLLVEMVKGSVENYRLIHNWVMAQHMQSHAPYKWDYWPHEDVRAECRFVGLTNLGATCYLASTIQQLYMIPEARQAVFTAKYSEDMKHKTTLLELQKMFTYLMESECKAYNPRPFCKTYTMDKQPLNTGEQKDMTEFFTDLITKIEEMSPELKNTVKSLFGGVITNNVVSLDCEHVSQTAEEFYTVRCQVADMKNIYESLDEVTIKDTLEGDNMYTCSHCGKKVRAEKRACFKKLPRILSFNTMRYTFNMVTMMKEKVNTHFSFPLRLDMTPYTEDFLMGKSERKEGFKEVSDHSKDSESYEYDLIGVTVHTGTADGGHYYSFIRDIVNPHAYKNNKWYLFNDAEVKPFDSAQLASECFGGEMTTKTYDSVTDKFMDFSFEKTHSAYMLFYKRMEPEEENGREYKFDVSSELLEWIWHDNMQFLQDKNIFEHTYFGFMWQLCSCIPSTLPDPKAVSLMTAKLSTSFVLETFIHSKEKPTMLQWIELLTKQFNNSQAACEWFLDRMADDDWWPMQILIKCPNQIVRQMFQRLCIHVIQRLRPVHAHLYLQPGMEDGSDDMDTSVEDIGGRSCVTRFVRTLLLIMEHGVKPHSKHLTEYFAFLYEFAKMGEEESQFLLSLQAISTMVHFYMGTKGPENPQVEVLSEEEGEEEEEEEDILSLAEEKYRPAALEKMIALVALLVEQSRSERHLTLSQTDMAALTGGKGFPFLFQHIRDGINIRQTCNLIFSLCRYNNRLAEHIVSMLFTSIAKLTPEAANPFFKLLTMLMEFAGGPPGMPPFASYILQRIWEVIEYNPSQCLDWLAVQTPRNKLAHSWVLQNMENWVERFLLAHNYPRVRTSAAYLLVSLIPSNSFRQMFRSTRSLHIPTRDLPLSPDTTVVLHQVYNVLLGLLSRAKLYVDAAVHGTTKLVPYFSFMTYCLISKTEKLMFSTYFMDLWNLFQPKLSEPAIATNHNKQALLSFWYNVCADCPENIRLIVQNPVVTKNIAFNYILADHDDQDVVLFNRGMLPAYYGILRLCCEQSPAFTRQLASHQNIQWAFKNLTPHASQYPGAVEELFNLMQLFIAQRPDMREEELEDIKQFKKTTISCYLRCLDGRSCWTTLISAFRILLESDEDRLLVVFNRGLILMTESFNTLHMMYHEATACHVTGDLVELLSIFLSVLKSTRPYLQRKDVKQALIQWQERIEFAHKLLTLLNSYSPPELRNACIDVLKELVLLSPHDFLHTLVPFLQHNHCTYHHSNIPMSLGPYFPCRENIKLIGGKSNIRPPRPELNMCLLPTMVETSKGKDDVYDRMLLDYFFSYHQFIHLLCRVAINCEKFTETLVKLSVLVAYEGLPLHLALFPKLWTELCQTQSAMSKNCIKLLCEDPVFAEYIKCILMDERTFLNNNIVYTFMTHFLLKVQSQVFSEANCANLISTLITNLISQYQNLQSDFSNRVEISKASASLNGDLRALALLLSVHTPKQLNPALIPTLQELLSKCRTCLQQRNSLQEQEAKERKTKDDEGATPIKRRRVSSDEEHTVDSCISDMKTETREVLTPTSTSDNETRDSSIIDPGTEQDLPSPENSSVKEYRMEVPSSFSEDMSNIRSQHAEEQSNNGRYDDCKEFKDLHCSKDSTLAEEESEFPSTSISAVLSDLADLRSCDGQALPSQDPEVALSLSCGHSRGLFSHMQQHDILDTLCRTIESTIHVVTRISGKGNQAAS

Cl.Cn1cnc2cc(CNC(=O)CCl)ccc21
inactive: USP34 -0.0912 | USP36 -0.188 | USP38 -0.21 | USP39 -0.337 | USP4 -0.0327

Source: the supplement of paper PMC11732987, “Enantioselective OTUD7B fragment discovery through chemoproteomics screening and high-throughput optimisation” (Communications Chemistry, 2025)
